“And” between values parts separate entries of the source, which are not always exact repeats. Equal values may be shown once. Records with an inconclusive call do not appear. A number with no mark means an inactive call. The source made the active and inactive calls. Unless noted, calls come from the whole dose curve; as a rule, active = well fitted curve in the direction sought with a large enough effect; inconclusive = small, poorly fitted or top-dose-only effect, or another doubt; inactive = no such curve, though single readings can be large; an effect the other way counts as inactive or inconclusive.

Experiment [1] deals with Cellular tumor antigen p53 (Homo sapiens) (UniProt P04637). The experiment in a line: Primary qHTS for small molecule compounds that upregulate eGFP-tagged delta133p53alpha (in N-terminal) cells. (AID 2060322).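 Note: 0% = DMSO vehicle and 100% = reference activator; nearly all actives have a fitted effect of over 75% in size.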 The settings on record: NCI-H358 eGFP-delta133p53alpha fluorescence, 24 h; activation: stronger effect = higher value. Put shortly:
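NCI-H358 cells pre-induced 24 h with 10 ng/ml doxycycline to express N-terminal eGFP-delta133p53alpha, then dosed 24 h at 37C without doxycycline; fixed, Hoechst-stained, GFP intensity by laser scanning cytometry, normalized to DMSO (0%) and 57.5 uM 5-azacytidine (100%).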
For orientation: qHTS replaces the single test concentration by a dilution series.

The target is the same in experiment [2]. The experiment in a line: Primary qHTS for small molecule compounds that upregulate eGFP-tagged delta133p53alpha (in C-terminal) cells. (AID 2060324). Note: potency is the fitted concentration of half-maximal effect. The settings on record: NCI-H358 delta133p53alpha-eGFP (C-terminal tag), GFP fluorescence imaging, 24 h; series mostly up to 57.5 µM. Put shortly: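 NCI-H358 cells with doxycycline-inducible D133p53a-eGFP (C-terminal tag), pre-induced 24 h with 100 ng/ml doxycycline, plated 800/well in doxycycline-free medium and treated 24 h at 37 °C with compound titrations. Cells were then fixed and Hoechst-stained, and GFP intensity was read by laser scanning cytometry.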

Experiment [3] concerns the target Aldehyde dehydrogenase, mitochondrial (Homo sapiens) (UniProt P05091). The experiment in a line: qHTS for Inhibitors of the Aldehyde Dehydrogenase Family (ALDH2) Validation screens (AID 2061302; active = well fitted inhibition curve with a large enough effect; title and protocol of this record describe different tests;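 note: plate controls were DMSO vehicle for no effect and maximal DPI positive control response for full effect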). The settings on record: ALDH inhibition qHTS; series mostly up to 42.6 µM.
In experiment [4] the target is Retinaldehyde dehydrogenase 3 (Homo sapiens) (UniProt P47895). Kind of experiment: qHTS for Inhibitors of the Aldehyde Dehydrogenase Family (ALDH1A3) Validation screen (AID 2061312). Note: % is set by controls: 0 for no effect and ±100 for the full control effect; nearly all actives have a fitted effect of over 45% in size. The settings on record: ALDH1A3 enzyme inhibition qHTS validation, fluorescence; series mostly up to 84.7 µM.

Cellular tumor antigen p53 (Homo sapiens), sequence (P04637 whole entry, looked up): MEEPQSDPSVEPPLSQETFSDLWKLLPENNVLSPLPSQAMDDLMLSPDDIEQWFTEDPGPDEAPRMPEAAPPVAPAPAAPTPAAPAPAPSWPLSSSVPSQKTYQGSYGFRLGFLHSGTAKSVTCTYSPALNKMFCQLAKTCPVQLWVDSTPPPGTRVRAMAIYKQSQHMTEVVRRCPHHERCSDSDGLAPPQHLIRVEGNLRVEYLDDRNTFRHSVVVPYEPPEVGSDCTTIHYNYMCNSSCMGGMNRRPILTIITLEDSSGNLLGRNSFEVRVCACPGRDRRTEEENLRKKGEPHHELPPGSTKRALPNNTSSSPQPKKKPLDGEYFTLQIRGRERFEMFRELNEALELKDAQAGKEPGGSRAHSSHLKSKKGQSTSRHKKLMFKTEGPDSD

On to `O=C(O)c1cc2cc(Cc3cccnc3)ccc2o1`, for which the activation in experiment [1] was 19.6%. Besides, the Potency result in experiment [2], in experiment [3] and in experiment [4] was “inactive” in each case.

Consider `CN(C)CCOC(=O)COc1ccc(Cl)cc1`, for which, in experiment [1], the activation is -18.4% and -20.3%. Further, the Potency entry in experiment [2], in experiment [3] and in experiment [4] was “inactive” each time.

Regarding `CNCCCC1c2ccccc2C=Cc2ccccc21`, the activation in experiment [1] is -1.67% and -3.36%. The Potency result in experiment [2], in experiment [3] and in experiment [4] was “inactive” throughout.

Regarding `CCCCCCCC/C=C\CCCCCCCC(=O)NCCO`, the activation in experiment [1] was -9.12%. For the same compound, the Potency entry in experiment [2], in experiment [3] and in experiment [4] was “inactive” throughout.

In the case of `NS(=O)(=O)C#Cc1ccccc1`, in experiment [1], the activation was 60.6%. Besides, the Potency in experiment [2] was 30.1 µM (active). The Potency entry in experiment [3] and in experiment [4] was “inactive” in each case.

For `Cn1c(=O)[nH]c2ncn(C)c2c1=O`, the activation in experiment [1] is -21.1%. In addition, the Potency entry in experiment [2], in experiment [3] and in experiment [4] was “inactive” in each case.

Regarding `COc1cc([C@@H]2c3cc4c(cc3[C@H](O)C3COC(=O)[C@@H]32)OCO4)cc(OC)c1OC` (stereo partly specified), in experiment [1], the activation was -47.3%. Further, the Potency entry in experiment [2], in experiment [3] and in experiment [4] was “inactive” each time.

Take `C=CC[C@H](N)C(=O)O`: the activation in experiment [1] was -35.4%. Besides, the Potency result in experiment [2], in experiment [3] and in experiment [4] was “inactive” each time.

Turning to `Cn1c(=O)c2[nH]c(C3CCCC3)nc2n(C)c1=O`, the activation in experiment [1] was 3.95%. The Potency entry in experiment [2], in experiment [3] and in experiment [4] was “inactive” throughout.

These data come from PubChem BioAssay (NCATS).
